Source: PubChem BioAssay
Only some compounds are listed: those with a hit (about 0.77% of all), similar ones and a draw of the others.
Mtb RmlCD inh – blocks M. tuberculosis RmlC and RmlD coupled enzymes; P9WH09+P9WH11; inhibition, % at 3.6 µM; 160,000 compounds, 0.03% hits; RmlC+RmlD coupled enzyme assay, percent inhibition; primary screen in compound mixtures; in the data active = inhibition mostly above about 34%, no sharp cut-off
RecA intein inh – Mtb RecA intein splicing inhibition; cell-free RecA intein splicing, fluorescence; inhibition, % (test concentration not listed); 290,000 compounds, 0.75% hits; AID 2221; in the data active = inhibition above about 30%;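 also: 0% = vehicle wells and 100% = reference inhibitor control wells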
Target sequence (P9WHJ3 whole entry, looked up): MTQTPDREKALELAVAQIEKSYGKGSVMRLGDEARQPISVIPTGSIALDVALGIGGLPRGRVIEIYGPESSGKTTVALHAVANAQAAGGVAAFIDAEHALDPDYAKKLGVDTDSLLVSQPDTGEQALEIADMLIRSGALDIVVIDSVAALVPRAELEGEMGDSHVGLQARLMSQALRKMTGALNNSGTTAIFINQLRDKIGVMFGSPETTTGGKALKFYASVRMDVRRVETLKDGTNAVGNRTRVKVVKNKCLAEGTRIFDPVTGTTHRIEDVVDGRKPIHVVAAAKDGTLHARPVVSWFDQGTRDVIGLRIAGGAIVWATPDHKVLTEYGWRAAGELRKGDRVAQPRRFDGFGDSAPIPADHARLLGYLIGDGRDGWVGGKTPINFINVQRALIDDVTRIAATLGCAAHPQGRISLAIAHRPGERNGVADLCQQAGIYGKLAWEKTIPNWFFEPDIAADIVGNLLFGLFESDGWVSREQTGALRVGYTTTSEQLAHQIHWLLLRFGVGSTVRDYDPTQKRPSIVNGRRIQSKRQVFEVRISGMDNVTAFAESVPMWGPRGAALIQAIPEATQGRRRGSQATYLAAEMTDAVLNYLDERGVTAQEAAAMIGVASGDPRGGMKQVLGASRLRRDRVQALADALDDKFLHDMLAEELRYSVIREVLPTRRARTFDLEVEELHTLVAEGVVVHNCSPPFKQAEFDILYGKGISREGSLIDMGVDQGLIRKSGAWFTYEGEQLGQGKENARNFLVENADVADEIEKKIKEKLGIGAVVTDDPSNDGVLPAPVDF
GFP chromo cs – counter-screen: blocks GFP chromophore formation; shares compounds with RecA intein inh; cell-free GFP chromophore formation, fluorescence; EC50, µM; 2,100 compounds, 83% hits; call rule not given here
* hit, by the source's call; / = no result given.

SMILES	Mtb RmlCD inh	RecA intein inh	GFP chromo cs
COCc1cc(C)[nH]c(=O)c1C(=O)NC12CC3CC(CC(C3)C1)C2	-1	1	/
O=C(Cc1cc(=O)[nH][nH]1)N/N=C/c1cccc2ccccc12	-14	94*	7.3*
Cc1cc2c(cc1C)N(C(=O)CSc1nncn1C)C(C)(C)c1ssc(=S)c1-2	/	22	/
COc1ccc(C(=O)C(O)C(c2ccc(C)cc2)N2CCOCC2)cc1OC (stereo not given)	/	-4	/
CC(C)c1ccc(S(=O)(=O)/N=C2\C=C(NS(=O)(=O)c3ccccc3)C(=O)c3ccccc32)cc1	/	45*	6.7*
CC(=O)Nc1ccc(S(=O)(=O)Nc2ccc3c(c2)OCCO3)cc1	22	-1	/
CC(OC(=O)c1cc2c(ccc3ccccc32)oc1=O)c1nc2ccccc2s1 (stereo not given)	7	-25	/
Cc1ccc(NC2=C(NC(=O)c3ccccc3)C(=O)c3ccccc3C2=O)cc1Cl	-2	70*	6.4*
CCOc1ccc(/C=N/N2CCN(Cc3ccccc3)CC2)cc1	/	-1	/
Cc1cccc(S(=O)(=O)Nc2cccc3c2C(=O)c2ccccc2-3)c1	-6	-1	/
O=C(O)c1cccc(Cn2c(Cl)c(/C=N/NC(=O)c3ccccc3Cl)sc2=O)c1	/	3	/
CCC(C)NC(=O)CN(C)S(=O)(=O)c1ccc2c(c1)c(=O)n(C)c(=O)n2C (stereo not given)	15	-2	/
O=C1CCN(S(=O)(=O)c2ccccc2)N1	11	43*	33*
Cc1[nH]nc2c1C(c1cnn(C)c1)C(C#N)=C(N)O2 (stereo not given)	0	76*	23*
COc1ccc(C2NC(=O)C(C#N)=C(S)N2c2cccc(C)c2)cc1OC (stereo not given)	/	1	/
O=C(c1cccc(C(F)(F)F)c1)C1CCCN(Cc2ncc[nH]2)C1 (stereo not given)	-4	38*	>38
C=CCOc1ccccc1CN(C(=O)CCl)c1ccc2c(c1)OCO2	/	81*	8.3*
COC(=O)CSc1nnc(CNS(=O)(=O)c2ccc(Br)cc2)n1C	7	-1	/
CCOc1cc(/C=C2/SC(=S)N(CC(=O)O)C2=O)ccc1OC(=O)c1cccs1	/	16	/
CCn1c(-c2ccccc2)c(C(=O)CCl)c2ccccc21	5	40*	1.6*
C#CCOC(=O)c1ccccc1C(=O)n1nnc2ccccc21	/	51*	35*
C/C=C/c1ccc(Oc2nnnn2-c2ccc(C(=O)O)cc2)c(OC)c1	71	2	/
COc1cc(OC)cc(C(=O)N/N=C(\C)CC(=O)Nc2ccccn2)c1	/	56*	24*
O=C(CO)N/N=C/c1cccc(Cl)c1Cl	1	1	/
Cc1sc2ncnc(SCC(=O)N3c4ccccc4Sc4ccc(Cl)cc43)c2c1C	6	1	/
SMILES	Mtb RmlCD inh	RecA intein inh	GFP chromo cs
COc1cc(/C=C/C(=O)OCC(=O)Nc2cc(S(=O)(=O)N(C)C)ccc2Cl)ccc1O	/	-10	/
CCOC(=O)c1ccc(NC(=O)c2nc(SC)ncc2Cl)cc1	/	0	/
CC1=NNC(=O)C1Cc1ccccc1 (stereo not given)	/	96*	0.66*
COc1ccc(C(=O)Nc2ccc(F)cc2F)cc1OC	/	1	/
CCOc1cc(/C=C2/C(=O)N(c3ccccc3)N=C2C)ccc1OC(=O)c1ccco1	/	78*	2.7*
O=C(CCl)N1c2ccccc2SCC1c1ccccc1 (stereo not given)	/	25	/
Cc1ccsc1C1C(C#N)=C(N)Oc2n[nH]c(C)c21 (stereo not given)	-11	15	/
CC1(C)CC(=O)C(C2(O)C(=O)NC(=O)NC2=O)=C(O)C1	12	95*	2.5*
COc1cc(OC)c(OC)cc1CNCC1COc2ccccc2O1 (stereo not given)	/	-6	/
O=C(Nc1ccc(Nc2ccccc2)cc1)c1ccc(F)cc1	/	0	/
C/C(CC(=O)Nc1cccnc1)=N\NC(=O)C(=O)NC(C)C	2	-2	/
O=C(CN1CCSCC1)c1c[nH]c2ccccc12	-11	1	/
Clc1ccc(OCCCn2ccnc2)c(Br)c1	2	1	/
Cc1oc2cc([N+](=O)[O-])c(O)c([N+](=O)[O-])c2c1C(=O)c1ccc(Cl)cc1	12	37*	22*
O=C(N1CCOCC1)N1CCN(S(=O)(=O)c2ccc(Cl)cc2)C1	/	-1	/
CC(C)(C)c1ccc(/C=C/C(=O)Nc2cccnc2)cc1	/	9	/
CC1(C)Nc2ccc(O)cc2-c2c1ssc2=S	/	93*	2.4*
S=C(Nc1ccc(Br)cc1)Nc1ccc2c(c1)OCCO2	/	4	/
O=c1[nH]c(N2CCOCC2)cc2ccccc12	/	69*	24*
CCOC(=O)c1nnc(-c2ccccc2)nc1Sc1c(Cl)cccc1Cl	/	54*	38*
O=S(=O)(Cc1ccccc1)N1CCNCC1	/	2	/
Cc1ccc2c(c1)c1ncnc(N3CCC4(CC3)OCCO4)c1n2C	10	/	/
COC(=O)c1cn(NC(=O)C2CCCCC2)c(=O)c2ccccc12	-4	2	/
O=C(CCn1c(=O)oc2ccccc21)Nc1ccc(N2CCOCC2)cc1	/	-2	/
Cc1ccc(C2C(C#N)=C(N)Oc3cc4c(cc32)OCO4)cc1 (stereo not given)	3	-12	/
SMILES	Mtb RmlCD inh	RecA intein inh	GFP chromo cs
CCCCN(C)CCn1c(=S)[nH]c2ncccc2c1=O	/	-2	/
O=C(N/N=C/c1cccc2ccccc12)c1cccc(F)c1	/	3	/
O=C(c1ccc(Oc2ccc(C(F)(F)F)cn2)cc1)N1CCN(c2ccccc2)CC1	-7	4	/
O=C1c2ccccc2C(O)N1c1ccc(Cl)cc1 (stereo not given)	8	0	/
Cc1ccc(C)n1-c1ccc(C(=O)/C=C/N(C)C)cc1	1	-7	/
O=C(c1cccc2ccccc12)n1nnc2ccccc21	/	21	/
COc1ccc(/C=C2/C(=O)N(Cc3ccccc3)N=C2C)cc1	-12	59*	7.3*
CC1=NN(c2ccc(N)cc2)C(=O)C1	/	74*	2.9*
CC1=NN(c2ccccc2)C(=O)/C1=C/c1ccc(Cl)cc1	/	85*	3.2*
Cc1ccccc1NC1=C/C(=N\S(=O)(=O)c2ccc(C(=O)O)cc2)c2ccccc2C1=O	/	96*	11*
CCOc1cc(/C=C2/C(=N)N3N=C(CC)SC3=NC2=O)ccc1OC(=O)c1ccco1	/	21	/
CCCOc1ccc(C(=O)CCNc2cccc(Cl)c2)cc1	20	1	/
COc1ccc(N2C(=O)CC(N(CCc3ccccc3)C(=O)/C=C/C(=O)O)C2=O)cc1 (stereo not given)	16	1	>38
COCc1[nH]nc2c1C(c1ccccc1Cl)C(C#N)=C(N)O2 (stereo not given)	-5	24	/
COc1ccc(OC)c(NC(=O)c2nc(S(=O)(=O)Cc3ccccc3)ncc2Cl)c1	/	28	/
CCn1cc(C(=O)NC(C)C23CC4CC(CC(C4)C2)C3)cn1 (stereo not given)	-6	0	/
